For seven molecules, Potency and outcome results are on record in PubChem BioAssay (Tox21).

SMILES strings stand for the structures. Unmarked numbers belong to inactive results. Inconclusive results are not listed. Active and inactive are the calls of the source. Unless noted, the call rests on the fitted dose curve.

Experiment [1] can be described thus: Nuclear factor erythroid 2-related factor 2/antioxidant responsive element (Nrf2/ARE) small molecule agonists: qHTS cell viability counter screen in human keratinocytes (AID 1919968; active means well fitted curve in the direction sought with a large enough effect in the repeat runs; an effect the other way counts as inactive or inconclusive; further: nearly all actives have a fitted effect of over 55% in size). The procedure, abridged:
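Measured as CellTiter-Fluor fluorescence, this readout tracks cytotoxicity in the same wells as the ARE-luciferase screen. HaCaT reporter cells (1,500/well) received compounds after a 5 h pre-incubation and were exposed for 23 h.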
Background: qHTS replaces the single test concentration by a dilution series.

Experiment [2] in a line: Nuclear factor erythroid 2-related factor 2/antioxidant responsive element (Nrf2/ARE) small molecule agonists: luciferase reporter gene qHTS assay in human keratinocytes (AID 1919969). Further: nearly all actives have a fitted effect of over 35% in size. Further: potency means the concentration at half of the fitted maximal effect. In general terms: In a reporter assay the amount or activity of a reporter protein is the signal.
Experiment [3] has as its target Gonadotropin-releasing hormone receptor (Homo sapiens) (UniProt P30968). Description: Human gonadotropin-releasing hormone receptor (GnRHR) small molecule agonists, calcium flux assay in GnRHR-HEK293 cells (AID 1920063). Further: nearly all actives have a fitted effect of over 35% in size. In outline:
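Fluorescence kinetics (480 nm excitation, 540 nm emission; 3 min, 1 s steps) report calcium mobilisation in human GnRHR-HEK293 cells in agonist mode. Dye incubation: 1 h, 37 C.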
For orientation: Calcium assays in cells follow changes in intracellular calcium, usually with a dye or a luminescent sensor.

The target of experiment [4] is KiSS-1 receptor (Homo sapiens) (UniProt Q969F8). Briefly: Human kisspeptin (KISS1R) small molecule agonists, calcium flux assay in KISS1R-HEK293 cells (AID 1920064; active means well fitted curve in the direction sought with a large enough effect in the repeat runs; an effect the other way counts as inactive or inconclusive). In outline:
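Measures KISS1R agonism through calcium-sensitive dye fluorescence in stably transfected HEK293 cells, read for 3 min after pin-tool compound delivery; 15-point titrations in triplicate.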

Experiment [5] is described as follows: G protein-coupled receptor (GPCR) small molecule agonists, calcium flux assay: HEK293 wild type cell line counter screen (AID 1920065). In outline:
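Readout: fluorescence at 480 nm excitation/540 nm emission, sampled at 1 s intervals for 3 min. Cells had been cultured 18 h, then dye-loaded 1 h at 37 C before compound or ATP addition.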

Experiment [6] can be described thus: p53 small molecule agonists, cell-based qHTS assay with human liver microsomes (AID 1963577).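 Further: p53 response element beta-lactamase reporter cells with liver microsomes plus NADPH.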 The procedure, abridged:
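Metabolically competent format: test substances, human liver microsomes and NADPH (both 0.5 mg/mL final) incubated with p53RE-bla cells 16 h at 37 C. Beta-lactamase reporter signal then quantified by fluorescence.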

The nature of experiment [7]: p53 small molecule agonists, cell-based qHTS assay with rat liver microsomes (AID 1963578). In outline:
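Each plate received p53RE-bla cells, then compound, then rat liver microsomes and NADPH (both 0.5 mg/mL final). Plates were held 16 h at 37 C, and beta-lactamase activity was detected with LiveBLAzer over 2 h.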

Experiment [8] is described as follows: p53 small molecule agonists, cell-based qHTS assay with rat liver microsomes: qHTS cell viability counter screen (AID 1963580). Further: nearly all actives have a fitted effect of over 45% in size. In outline:
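Intracellular ATP, by CellTiter-Glo luminescence, defines viability. HCT-116 p53RE-bla cells, 4,000 per well, were compound-treated in the presence of rat liver microsomes and NADPH for 16 h at 37 C.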

Experiment [9] deals with 5-hydroxytryptamine receptor 2A (Homo sapiens) (UniProt P28223). Briefly: 5-hydroxytryptamine receptor 2A (HTR2A) small molecule antagonists, cell-based qHTS assay (AID 1963586). Further: nearly all actives have a fitted effect of over 45% in size. The procedure, abridged: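 Antagonist-mode intracellular calcium assay: DOI (4 nM) added after 5 min compound pre-incubation at room temperature to dye-loaded HTR2A-CHO cells. Fluorescence followed for 3 min, sampled every second.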

Experiment [10] concerns the target Muscarinic acetylcholine receptor M1 (Homo sapiens) (UniProt P11229). Briefly: Cholinergic receptor muscarinic 1 (CHRM1) small molecule agonists, cell-based qHTS assay (AID 1963589). Further: nearly all actives have a fitted effect of over 35% in size. The procedure, abridged:
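Each compound was tested at 15 concentrations across three independent runs on dye-loaded CHO cells stably expressing human CHRM1, reading intracellular calcium fluorescence kinetically at 1 sec intervals.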

A short description of experiment [11]: cAMP Responsive Elements (CRE) small molecule agonists, cell-based qHTS assay (AID 1963590). In outline:
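Cell line: CRE-bla HEK 293T; medium DMEM/10% dialyzed FBS/0.1 mM NEAA/1 mM pyruvate/25 mM HEPES; 3 h compound exposure; beta-lactamase FRET readout after 2 h substrate loading at RT.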

Experiment [12] can be described thus: cAMP Responsive Elements (CRE) small molecule antagonists, cell-based qHTS assay (AID 1963591; active means well fitted inhibition curve with a large enough effect in the signal ratio in the repeat runs, not every such curve was filed as active; the % refers to the signal ratio). In outline:
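Inhibition of NKH477-driven (0.25 uM final) CRE-beta-lactamase signal in HEK293T cells, 3 h compound exposure at 37 °C, detected by FRET substrate fluorescence.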

Experiment [13] addresses Beta-2 adrenergic receptor (Homo sapiens) (UniProt P07550). Briefly: Adrenergic beta2 receptor (ADRB2) small molecule antagonists, cell-based qHTS assay (AID 1963592). Further: series mostly up to about 92 µM; nearly all actives have a fitted effect of over 50% in size. In outline: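 Cells (CHO, stable ADRB2 overexpression) incubated 18-20hr at 37C; compounds added from DMSO; agonist mix (1nM isoproterenol, 100uM IBMX, 25uM Ro-20-1724) added; 0.5hr RT; d2-cAMP and anti-cAMP-cryptate added; 1hr RT; 665/615 nm read.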

The target of experiment [14] is D(2) dopamine receptor (Homo sapiens) (UniProt P14416). Briefly: Dopamine D2 receptor (DRD2) small molecule agonists, cell-based qHTS assay (AID 1963594). Further: nearly all actives have a fitted effect of over 35% in size. The procedure, abridged: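 cAMP accumulation in DRD2-HEK293 cells measured by HTRF after 1 h detection; compounds added 10 min before NKH477 (200nM […]) forskolin-analogue stimulation, 30 min at room temperature, with Ro20-1724 present at 0.1 mM final.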

Experiment [15] has the same target. Briefly: Dopamine D2 receptor (DRD2) small molecule antagonists, cell-based qHTS assay (AID 1963595; active means well fitted inhibition curve with a large enough effect in the signal ratio in the repeat runs, with a control signal flat; the % refers to the signal ratio). The procedure, abridged: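 Antagonist mode in DRD2-HEK293 cells: after compound addition with 0.1 mM Ro20-1724, cells received quinpirole (12 nM) and NKH477 (200 nM) for 30 min at room temperature; HTRF cAMP read after 1 h detection.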
Experiment [16] is described as follows: p53 small molecule agonists, cell-based qHTS assay (AID 1963582; active means well fitted activation curve with a large enough effect in the signal ratio in the repeat runs, not every such curve was filed as active; the % refers to the signal ratio). In outline:
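Compounds are pin-transferred in DMSO onto p53RE-bla cells and incubated 16 h at 37 C. The B/G FRET beta-lactamase substrate is then applied for 2 h at RT and fluorescence recorded.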

The target in experiment [17] is 5-hydroxytryptamine receptor 2A (Homo sapiens) (UniProt P28223). Description: 5-hydroxytryptamine receptor 2A (HTR2A) small molecule agonists, cell-based qHTS assay (AID 1963587). Further: nearly all actives have a fitted effect of over 30% in size. In outline:
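Kinetic calcium-flux fluorescence (2 min, 1 sec intervals) after compound addition in agonist mode. HTR2A-CHO cells were cultured 18 h, then dye-loaded 1 h at 37 C.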

In experiment [18] the target is Muscarinic acetylcholine receptor M1 (Homo sapiens) (UniProt P11229). Briefly: Cholinergic receptor muscarinic 1 (CHRM1) small molecule antagonists, cell-based qHTS assay (AID 1963588). Further: nearly all actives have a fitted effect of over 40% in size. Further: potency means the concentration at half of the fitted maximal effect. The procedure, abridged:
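CHRM1-CHO calcium-flux assay, antagonist mode. Cells were seeded 18 h, dye-loaded 1 h at 37 C and given compound for 5 min at RT, then acetylcholine was added at 50nM. FDSS fluorescence was read 3 min; 15 concentrations, three runs.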

A short description of experiment [19]: p53 small molecule agonists, cell-based qHTS assay: qHTS cell viability counter screen (AID 1963581). Further: nearly all actives have a fitted effect of over 45% in size. The procedure, abridged:
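In the same plates used for the p53 bla reporter, HCT-116 cells given compounds for 16 h at 37 C received CellTiter-Glo; luminescence was recorded 30 min later at room temperature.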

D(2) dopamine receptor (Homo sapiens), sequence (P14416 whole entry, looked up): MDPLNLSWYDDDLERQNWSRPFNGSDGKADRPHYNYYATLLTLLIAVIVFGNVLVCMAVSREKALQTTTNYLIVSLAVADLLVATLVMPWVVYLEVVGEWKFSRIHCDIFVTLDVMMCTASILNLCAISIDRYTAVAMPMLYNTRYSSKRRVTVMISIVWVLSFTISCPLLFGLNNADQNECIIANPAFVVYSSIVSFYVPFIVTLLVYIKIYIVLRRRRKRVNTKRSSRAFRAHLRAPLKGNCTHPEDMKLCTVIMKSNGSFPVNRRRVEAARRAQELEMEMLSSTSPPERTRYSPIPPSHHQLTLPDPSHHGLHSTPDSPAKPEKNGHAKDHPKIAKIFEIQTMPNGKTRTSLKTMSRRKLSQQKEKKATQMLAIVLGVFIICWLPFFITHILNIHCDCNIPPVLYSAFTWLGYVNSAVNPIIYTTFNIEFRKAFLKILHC
KiSS-1 receptor (Homo sapiens), sequence (Q969F8 whole entry, looked up): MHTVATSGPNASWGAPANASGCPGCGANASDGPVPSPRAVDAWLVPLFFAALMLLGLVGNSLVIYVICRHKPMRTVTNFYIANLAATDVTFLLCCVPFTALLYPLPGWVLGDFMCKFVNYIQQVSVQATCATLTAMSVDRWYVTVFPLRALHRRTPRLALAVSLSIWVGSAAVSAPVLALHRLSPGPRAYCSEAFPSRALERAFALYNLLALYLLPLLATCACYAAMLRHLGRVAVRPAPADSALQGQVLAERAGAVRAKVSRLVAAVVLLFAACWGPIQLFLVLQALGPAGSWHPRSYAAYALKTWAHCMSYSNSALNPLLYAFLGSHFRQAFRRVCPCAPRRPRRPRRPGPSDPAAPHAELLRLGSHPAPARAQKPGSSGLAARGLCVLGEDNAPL
Gonadotropin-releasing hormone receptor (Homo sapiens), sequence (P30968 whole entry, looked up): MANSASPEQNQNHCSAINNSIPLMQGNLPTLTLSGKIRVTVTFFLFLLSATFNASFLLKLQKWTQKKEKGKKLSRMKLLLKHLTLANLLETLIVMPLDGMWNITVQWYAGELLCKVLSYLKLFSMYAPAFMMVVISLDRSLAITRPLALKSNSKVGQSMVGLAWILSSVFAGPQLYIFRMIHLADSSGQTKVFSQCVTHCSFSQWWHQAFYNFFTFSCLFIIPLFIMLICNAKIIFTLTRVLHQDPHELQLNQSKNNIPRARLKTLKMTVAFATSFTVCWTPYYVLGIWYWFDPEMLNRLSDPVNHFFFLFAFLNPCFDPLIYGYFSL
5-hydroxytryptamine receptor 2A (Homo sapiens), sequence (P28223 whole entry, looked up): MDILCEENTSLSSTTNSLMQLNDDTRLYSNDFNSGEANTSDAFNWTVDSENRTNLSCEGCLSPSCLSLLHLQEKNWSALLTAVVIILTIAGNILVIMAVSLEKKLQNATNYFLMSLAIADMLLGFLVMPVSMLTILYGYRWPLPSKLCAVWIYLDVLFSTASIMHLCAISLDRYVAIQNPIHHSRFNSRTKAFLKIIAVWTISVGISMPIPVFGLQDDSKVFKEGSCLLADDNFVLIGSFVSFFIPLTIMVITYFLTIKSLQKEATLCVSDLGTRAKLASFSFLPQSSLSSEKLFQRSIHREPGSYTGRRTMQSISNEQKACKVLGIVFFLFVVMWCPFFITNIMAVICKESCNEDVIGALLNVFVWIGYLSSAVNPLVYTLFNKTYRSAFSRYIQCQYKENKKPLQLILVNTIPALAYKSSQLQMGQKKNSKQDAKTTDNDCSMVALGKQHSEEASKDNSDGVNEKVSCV
Beta-2 adrenergic receptor (Homo sapiens), sequence (P07550 whole entry, looked up): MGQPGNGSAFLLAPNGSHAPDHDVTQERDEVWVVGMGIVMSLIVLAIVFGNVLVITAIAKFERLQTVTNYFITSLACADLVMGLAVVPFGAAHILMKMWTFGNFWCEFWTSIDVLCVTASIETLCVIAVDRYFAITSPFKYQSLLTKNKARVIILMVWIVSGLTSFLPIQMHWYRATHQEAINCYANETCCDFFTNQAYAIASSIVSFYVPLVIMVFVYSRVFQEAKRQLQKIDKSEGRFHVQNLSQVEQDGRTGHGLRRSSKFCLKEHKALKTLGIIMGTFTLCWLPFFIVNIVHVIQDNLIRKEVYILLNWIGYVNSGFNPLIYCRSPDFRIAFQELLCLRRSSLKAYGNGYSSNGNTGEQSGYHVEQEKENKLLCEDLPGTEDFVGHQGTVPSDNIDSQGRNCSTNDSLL
Muscarinic acetylcholine receptor M1 (Homo sapiens), sequence (P11229 whole entry, looked up): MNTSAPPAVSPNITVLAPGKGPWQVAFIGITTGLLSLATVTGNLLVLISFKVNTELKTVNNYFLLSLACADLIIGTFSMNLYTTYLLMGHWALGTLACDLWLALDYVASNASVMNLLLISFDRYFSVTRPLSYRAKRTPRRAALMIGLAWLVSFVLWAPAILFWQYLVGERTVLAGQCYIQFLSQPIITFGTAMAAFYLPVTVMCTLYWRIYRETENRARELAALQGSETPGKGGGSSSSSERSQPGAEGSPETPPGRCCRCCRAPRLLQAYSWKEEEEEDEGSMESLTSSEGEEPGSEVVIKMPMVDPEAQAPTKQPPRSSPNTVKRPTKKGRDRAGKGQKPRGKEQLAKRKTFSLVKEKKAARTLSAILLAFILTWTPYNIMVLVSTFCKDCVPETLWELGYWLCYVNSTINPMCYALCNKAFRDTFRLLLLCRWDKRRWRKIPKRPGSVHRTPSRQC

Take `COc1cnc(NS(=O)(=O)c2ccc(N)cc2)nc1`: the Potency result in experiment [1], in experiment [2], in experiment [3], in experiment [6], in experiment [7] and in experiment [8] was “inactive” throughout. Besides, the Potency entry in experiment [9], in experiment [10], in [11], in [12], in [13] and in experiment [14] was “inactive” each time. Also, the Potency entry in [15] was “inactive”. For the same molecule, the outcome in [4] and in experiment [5] was inactive.
Take `CN1CCCCC1CCN1c2ccccc2Sc2ccc(S(C)=O)cc21` (centres undefined): the Potency entry in [1], in experiment [2], in experiment [3], in experiment [6], in [7] and in experiment [8] was “inactive” throughout. The Potency result in [16], in experiment [17], in [10], in [11], in experiment [12] and in experiment [13] was “inactive” each time. In addition, in experiment [14], the Potency result was “inactive”. The result in [4] and in experiment [5] was inactive. Besides, the Potency in experiment [18] was 0.0103 µM (active).
With `O=C(O)Cc1c(Cl)ccc(Cl)c1Cl`, the Potency result in [1], in experiment [2], in experiment [3], in experiment [6], in experiment [7] and in experiment [8] was “inactive” each time. Besides, the Potency entry in experiment [16], in [9], in experiment [17], in experiment [18], in experiment [10] and in [13] was “inactive” throughout. The Potency entry in [14] is “inactive”. For the same molecule, the result in experiment [4] and in experiment [5] was inactive.
For `Cc1cc(C(C)(C)C)c(O)c(C)c1Cn1c(=O)n(Cc2c(C)cc(C(C)(C)C)c(O)c2C)c(=O)n(Cc2c(C)cc(C(C)(C)C)c(O)c2C)c1=O`, the Potency result in experiment [1], in experiment [2], in [3], in [6], in experiment [7] and in experiment [8] was “inactive” in each case. The Potency entry in [19], in [9], in experiment [17], in [18], in [10] and in experiment [11] was “inactive” each time. In addition, the Potency result in [12], in [13], in experiment [14] and in [15] was “inactive” in each case. The result in experiment [4] and in [5] was inactive.
Regarding `CCOCCn1c(C2CCN(CCc3ccc(C(C)(C)C(=O)O)cc3)CC2)nc2ccccc21`, the Potency result in [1], in experiment [2], in [3], in experiment [6], in experiment [7] and in experiment [8] was “inactive” throughout. The Potency result in experiment [16], in experiment [9], in [10], in experiment [11], in [12] and in experiment [13] was “inactive” each time. For the same molecule, the Potency result in [14] and in experiment [15] was “inactive” in each case. The outcome in experiment [4] and in [5] was inactive.
Turning to `CC(=O)Oc1cc(C(C)C)c(OCCN(C)C)cc1C`, the Potency entry in [1], in experiment [2], in [3], in experiment [6], in experiment [7] and in experiment [8] was “inactive” in each case. For the same molecule, the Potency entry in [9], in [17], in experiment [18], in experiment [11], in experiment [12] and in experiment [13] was “inactive” throughout. In addition, the Potency result in experiment [14] and in [15] was “inactive” each time. Besides, the result in experiment [4] and in experiment [5] was inactive.
Consider `CC1(C)[C@H]2CC[C@]1(C)C(=O)C2`, for which the Potency entry in [1], in experiment [3], in experiment [6], in experiment [7], in [8] and in [19] was “inactive” in each case. The Potency entry in [12], in experiment [13], in [14] and in [15] was “inactive” each time. Further, in [2], the Potency is 68.6 µM (active). The outcome in experiment [4] and in [5] was inactive.
